Reference: PubChem BioAssay (NCI)
This is part of a sample that, as a whole, favours compounds with a hit. Of some 79,000 tested, about 15% had one in any assay. Active and inactive are the calls of the source. No stated cut-off is given here; in the data, active means growth inhibition above about 70%; inactive means the rest.

What was measured:
[1] = NCI Yeast Anticancer Drug Screen. Data for the rad52 strain (AID 147);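 further: 0% = growth of vehicle-treated control cultures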; conditions: S. cerevisiae rad52 mutant growth inhibition, active compounds read high
How it was run: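 DNA repair-defective yeast; compound exposure; growth scored against vehicle controls.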

[2] = NCI Yeast Anticancer Drug Screen. Data for the wt1 strain (AID 149);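 further: 0% = growth of vehicle-treated wt1 cultures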; conditions: S. cerevisiae wt1 strain (SPY 50644) growth inhibition, active compounds read high
How it was run: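 Each compound is tested on wt1 yeast and the loss of growth versus vehicle gives the inhibition value.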

[3] = NCI Yeast Anticancer Drug Screen. Data for the rad50EPP+ strain (AID 151);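 further: 0% = growth of vehicle-treated control cultures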; conditions: S. cerevisiae rad50 mutant strain, active compounds read high
How it was run: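 rad50EPP+ yeast treated with test compounds. Readout: growth vs vehicle control.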

[4] = NCI Yeast Anticancer Drug Screen. Data for the mgt1 strain (AID 153); conditions: S. cerevisiae mgt1 mutant growth inhibition, active compounds read high
How it was run: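 Growth inhibition relative to vehicle controls was scored for the mgt1 yeast strain after compound exposure.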

[5] = NCI Yeast Anticancer Drug Screen. Data for the rad50 strain (AID 155);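 further: 0% = growth of vehicle-only cultures of the same strain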; conditions: S. cerevisiae rad50 strain growth inhibition, active compounds read high
How it was run: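 Vehicle-treated cultures provide the reference for the growth inhibition reported for compound-exposed, repair-deficient yeast.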

[6] = NCI Yeast Anticancer Drug Screen. Data for the mec2-1 strain (AID 157); conditions: S. cerevisiae mec2-1 strain, active compounds read high
How it was run: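 Growth inhibition is read against vehicle-treated controls after compound exposure of the mec2-1 yeast strain, which is defective in DNA damage repair or cell cycle control.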

[7] = NCI Yeast Anticancer Drug Screen. Data for the sgs1 mgt1 strain (AID 161);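 further: 0% = growth of cultures given vehicle only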; conditions: S. cerevisiae sgs1 mgt1 strain, active compounds read high
How it was run: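 Yeast cells carrying a defined DNA-repair defect were exposed to test compounds. Growth inhibition was measured relative to vehicle-treated controls.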

[8] = NCI Yeast Anticancer Drug Screen. Data for the CLN2oe strain (AID 163);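 further: 0% = growth of vehicle-only control cultures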; conditions: S. cerevisiae CLN2oe strain, active compounds read high
How it was run: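 Compound-treated yeast; growth vs vehicle ctrl = % inhibition. Genetically altered strain (cell-cycle control).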

[9] = NCI Yeast Anticancer Drug Screen. Data for the cln2 rad14 strain (AID 165);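 further: 0% = growth equal to vehicle treated cultures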; conditions: S. cerevisiae cln2 rad14 strain, active compounds read high
How it was run: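 Growth inhibition, relative to vehicle-treated controls, is the read-out. The test organism is a yeast strain with defined genetic alterations, cln2 rad14.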

[10] = NCI Yeast Anticancer Drug Screen. Data for the bub3 strain (AID 167); conditions: S. cerevisiae bub3 mutant strain, active compounds read high
How it was run: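 Mutant yeast screening strain plus compound; vehicle-treated cultures serve as the 0% inhibition reference.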

[11] = NCI Yeast Anticancer Drug Screen. Data for the wt2 strain (AID 169); conditions: S. cerevisiae wt2 strain growth inhibition, active compounds read high
How it was run: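 Compound exposure of yeast; growth compared with vehicle controls; inhibition reported.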

[12] = NCI Yeast Anticancer Drug Screen. Data for the mlh1 strain (AID 171);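 further: 0% = growth of vehicle-treated control cultures of the same strain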; conditions: S. cerevisiae mlh1 strain growth inhibition, active compounds read high
How it was run: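 Compounds are applied to a genetically altered yeast strain, and its growth is compared with that of vehicle-treated cultures to give percent inhibition.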

[13] = NCI Yeast Anticancer Drug Screen. Data for the sgs1 strain (AID 173);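 further: 0% = growth of vehicle-only control cultures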; conditions: S. cerevisiae sgs1 mutant, active compounds read high
How it was run: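 Compounds applied to genetically altered yeast; growth compared with vehicle-treated cultures to give % inhibition.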

[14] = NCI Yeast Anticancer Drug Screen. Data for the mlh1 rad18 strain (AID 175); conditions: S. cerevisiae mlh1 rad18 strain growth inhibition, active compounds read high
How it was run: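 Cells of a genetically altered yeast strain, deficient in DNA damage repair, were treated with compound. Their growth was then compared with that of vehicle-treated cultures to give inhibition.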

[15] = NCI Yeast Anticancer Drug Screen. Data for the rad18 strain (AID 177); conditions: S. cerevisiae rad18 mutant growth inhibition, active compounds read high
How it was run: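 Compounds are applied to a repair-deficient yeast strain, and growth is compared with that of vehicle-treated cultures to give percent inhibition.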

[16] = at 5.0 µM (retest, dose inferred, filed as 0.5)
[17] = at 50.0 µM (retest, dose inferred, filed as 5.0)

Measured: growth inhibition

C[C@@H]1C[C@H]2[C@@H]3CCC4=CC(=O)C=C[C@]4(C)[C@@]3(Cl)[C@@H](Cl)C[C@]2(C)[C@@]1(O)C(=O)COP(=O)(O)O
inactive: [1]; at 1.2 µM -1% | [1]; at 3.7 µM -3% | [1]; at 11.0 µM 6% | [1]; at 33.0 µM 1% | [1]; at 100.0 µM 3% | [2]; at 1.2 µM 1% | [2]; at 3.7 µM -2% | [2]; at 11.0 µM -3% | [2]; at 33.0 µM -4% | [2]; at 100.0 µM -2% | [3]; at 1.2 µM -3% | [3]; at 3.7 µM -8% | [3]; at 11.0 µM -3% | [3]; at 33.0 µM 3% | [3]; at 100.0 µM 5% | [4]; at 1.2 µM 11% | [4]; at 3.7 µM 5% | [4]; at 11.0 µM 3% | [4]; at 33.0 µM 8% | [4]; at 100.0 µM 2% | [5]; at 1.2 µM 4% | [5]; at 3.7 µM -10% | [5]; [16] 2% | [5]; at 11.0 µM 3% | [5]; at 33.0 µM 7% | [5]; [17] 19% | [5]; at 50.0 µM -34.1% | [5]; at 100.0 µM 8% | [6]; at 1.2 µM -3% | [6]; at 3.7 µM -3% | [6]; [16] 17% | [6]; at 11.0 µM 0% | [6]; at 33.0 µM -3% | [6]; [17] 5% | [6]; at 50.0 µM -36.9% | [6]; at 100.0 µM 1% | [7]; [16] -14% | [7]; [17] 6% | [7]; at 50.0 µM -30.8% | [8]; at 1.2 µM -10% | [8]; at 3.7 µM -3% | [8]; at 11.0 µM 7% | [8]; at 33.0 µM -1% | [8]; at 100.0 µM -6% | [9]; [16] 41% | [9]; [17] -23% | [9]; at 50.0 µM 26.1% | [10]; at 1.2 µM 2% | [10]; at 3.7 µM -1% | [10]; [16] -20% | [10]; at 11.0 µM 2% | [10]; at 33.0 µM 0% | [10]; [17] -8% | [10]; at 50.0 µM -42.2% | [10]; at 100.0 µM -3% | [11]; at 1.2 µM -2% | [11]; at 3.7 µM -2% | [11]; at 11.0 µM -2% | [11]; at 33.0 µM -2% | [11]; at 100.0 µM -3% | [12]; at 1.2 µM 2% | [12]; at 3.7 µM 3% | [12]; at 11.0 µM 0% | [12]; at 33.0 µM 8% | [12]; at 100.0 µM 12% | [13]; at 1.2 µM 0% | [13]; at 3.7 µM -3% | [13]; at 11.0 µM -2% | [13]; at 33.0 µM -1% | [13]; at 100.0 µM -1% | [14]; [16] 9% | [14]; [17] 1% | [14]; at 50.0 µM -18.3% | [15]; at 1.2 µM -4% | [15]; at 3.7 µM -5% | [15]; at 11.0 µM 1% | [15]; at 33.0 µM 7% | [15]; at 100.0 µM 7%

CC1(C)C(=O)OC(n2cc(F)c(=O)[nH]c2=O)C1=O (stereo unspecified)
active: [5]; [17] 74% | [7]; [17] 80%
inactive: [1]; at 1.2 µM -32% | [1]; at 3.7 µM -22% | [1]; at 11.0 µM -27% | [1]; at 33.0 µM -8% | [1]; at 100.0 µM 26% | [2]; at 1.2 µM -39% | [2]; at 3.7 µM -43% | [2]; at 11.0 µM -18% | [2]; at 33.0 µM -36% | [2]; at 100.0 µM 1% | [3]; at 1.2 µM -30% | [3]; at 3.7 µM -29% | [3]; at 11.0 µM -7% | [3]; at 33.0 µM 21% | [3]; at 100.0 µM 56% | [4]; at 1.2 µM 19% | [4]; at 3.7 µM 32% | [4]; at 11.0 µM 34% | [4]; at 33.0 µM 49% | [4]; at 100.0 µM 67% | [5]; at 1.2 µM -11% | [5]; at 3.7 µM -10% | [5]; [16] 25% | [5]; at 11.0 µM 3% | [5]; at 33.0 µM 17% | [5]; at 50.0 µM 6.6% | [5]; at 100.0 µM 37% | [6]; at 1.2 µM -31% | [6]; at 3.7 µM -5% | [6]; [16] 1% | [6]; at 11.0 µM -11% | [6]; at 33.0 µM 9% | [6]; [17] 34% | [6]; at 50.0 µM 2.95% | [6]; at 100.0 µM 60% | [7]; [16] 36% | [7]; at 50.0 µM 30% | [8]; at 1.2 µM 12% | [8]; at 3.7 µM 13% | [8]; at 11.0 µM -1% | [8]; at 33.0 µM 30% | [8]; at 100.0 µM -1% | [9]; [16] 27% | [9]; [17] 45% | [9]; at 50.0 µM 56.8% | [10]; at 1.2 µM 19% | [10]; at 3.7 µM 21% | [10]; [16] 45% | [10]; at 11.0 µM 19% | [10]; at 33.0 µM 37% | [10]; [17] 62% | [10]; at 50.0 µM 27.1% | [10]; at 100.0 µM 39% | [12]; at 1.2 µM -14% | [12]; at 3.7 µM -15% | [12]; at 11.0 µM -2% | [12]; at 33.0 µM 19% | [12]; at 100.0 µM 49% | [13]; at 1.2 µM -17% | [13]; at 3.7 µM -13% | [13]; at 11.0 µM -2% | [13]; at 33.0 µM 45% | [13]; at 100.0 µM 67% | [14]; [16] 13% | [14]; [17] 48% | [14]; at 50.0 µM 15.7% | [15]; at 1.2 µM 4% | [15]; at 3.7 µM 8% | [15]; at 11.0 µM 8% | [15]; at 33.0 µM 21% | [15]; at 100.0 µM 28%
